Assay results reported in PubChem BioAssay AID504929 (The Scripps Research Institute Molecular Screening Center, 2011).
Active and inactive are the calls of the source. How the calls were made is not given here.

Test: AlphaScreen signal with amyloid beta 1-40, late-stage follow-up, counter-screen for Wee1 degradation inhibitor project, biochemical, amplified proximity luminescence (AID 504929)
Details: Abeta1-40 counterscreen, concentration not given here

Row | Compound | signal
1 | O=[N+]([O-])c1cccc2[nH]c(CNc3nc(N4CCOCC4)nc4c3ncn4-c3ccsc3)nc12 | 60% (active)
2 | c1ccc2[nH]c(CNc3nc(N4CCOCC4)nc4c3ncn4-c3ccsc3)nc2c1 | 75% (active)
